Data: PubChem BioAssay AID1159580 (chemical genetic matrix, 2015)
Screen size: about 5,500 compounds; about 2,000 (36%) were called active. Another 18% or so got no clear call; they are omitted. Rule as the data show it: active = normalized growth mostly below about 0.91 (no sharp cut-off); inconclusive = no clear call, values can overlap the other calls; inactive = mostly above about 0.92. This is one part of the list.

Assay: chemical genetic growth profiling, strain panel (AID 1159580);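 also: tested at 20 µM; growth read once vehicle control cultures reached saturation at 30 °C; 1 = growth at the plate median or of vehicle wells; lower values mean less growth of the strain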
Conditions: S. cerevisiae deletion strains, growth OD
[1] = locus YAL021C, strain ccr4, stronger effect = lower value
[2] = locus YAL026C, strain drs2, stronger effect = lower value
[3] = locus YAL030W, strain snc1, stronger effect = lower value
[4] = locus YBL061C, strain skt5, stronger effect = lower value
[5] = locus YBR009C, strain hhf1, stronger effect = lower value
[6] = locus YBR023C, strain chs3, stronger effect = lower value
[7] = locus YBR171W, strain sec66, stronger effect = lower value
[8] = locus YBR231C, strain swc5, stronger effect = lower value
[9] = locus YBR279W, strain paf1, stronger effect = lower value
[10] = locus YCL011C, strain gbp2, stronger effect = lower value
[11] = locus YCL016C, strain dcc1, stronger effect = lower value
[12] = locus YCL069W, strain vba3, stronger effect = lower value
[13] = locus YCR088W, strain abp1, stronger effect = lower value
[14] = locus YDL005C, strain med2, stronger effect = lower value
[15] = locus YDL040C, strain nat1, stronger effect = lower value
[16] = locus YDR001C, strain nth1, stronger effect = lower value
[17] = locus YDR069C, strain doa4, stronger effect = lower value
[18] = locus YDR137W, strain rgp1, stronger effect = lower value
[19] = locus YDR159W, strain sac3, stronger effect = lower value
[20] = locus YDR297W, strain sur2, stronger effect = lower value
[21] = locus YDR334W, strain swr1, stronger effect = lower value
[22] = locus YDR335W, strain msn5, stronger effect = lower value
[23] = locus YDR392W, strain spt3, stronger effect = lower value
[24] = locus YEL003W, strain gim4, stronger effect = lower value
[25] = locus YEL037C, strain rad23, stronger effect = lower value
[26] = locus YEL061C, strain CIN8 (second series), stronger effect = lower value
[27] = locus YER015W, strain faa2, stronger effect = lower value
[28] = locus YER016W, strain bim1, stronger effect = lower value
[29] = locus YER111C, strain swi4, stronger effect = lower value
[30] = locus YER155C, strain BEM2 (second series), stronger effect = lower value
[31] = locus YFR010W, strain ubp6, stronger effect = lower value
[32] = locus YGL167C, strain pmr1, stronger effect = lower value
[33] = locus YGL173C, strain kem1, stronger effect = lower value
[34] = locus YGL227W, strain vid30, stronger effect = lower value
[35] = locus YGL240W, strain doc1, stronger effect = lower value
[36] = locus YGL253W, strain hxk2, stronger effect = lower value
[37] = locus YHR013C, strain ard1, stronger effect = lower value
[38] = locus YHR027C, strain rpn1, stronger effect = lower value
[39] = locus YHR030C, strain SLT2, stronger effect = lower value
[40] = locus YHR079C, strain IRE1, stronger effect = lower value
[41] = locus YHR142W, strain chs7, stronger effect = lower value
[42] = locus YJL092W, strain hpr5, stronger effect = lower value
[43] = locus YJL095W, strain BCK1 (second series), stronger effect = lower value
[44] = locus YJL095W, strain BCK1, stronger effect = lower value
[45] = locus YJL115W, strain asf1, stronger effect = lower value
[46] = locus YJL129C, strain trk1, stronger effect = lower value
[47] = locus YJL154C, strain vps35, stronger effect = lower value
[48] = locus YJL164C, strain tpk1, stronger effect = lower value
[49] = locus YJL166W, strain qcr8, stronger effect = lower value
[50] = locus YJR066W, strain TOR1, stronger effect = lower value
[51] = locus YKL160W, strain elf1, stronger effect = lower value
[52] = locus YKR026C, strain gcn3, stronger effect = lower value
[53] = locus YKR091W, strain srl3, stronger effect = lower value
[54] = locus YLL001W, strain dnm1, stronger effect = lower value
[55] = locus YLL026W, stronger effect = lower value
[56] = locus YLL041C, strain sdh2, stronger effect = lower value
[57] = locus YLR027C, strain aat2, stronger effect = lower value
[58] = locus YLR113W, strain HOG1, stronger effect = lower value
[59] = locus YLR221C, strain rsa3, stronger effect = lower value
[60] = locus YLR258W, strain gsy2, stronger effect = lower value
[61] = locus YLR262C, strain YPT6 (second series), stronger effect = lower value
[62] = locus YLR320W, strain mms22, stronger effect = lower value
[63] = locus YLR342W, strain FKS1, stronger effect = lower value
[64] = locus YLR357W, strain rsc2, stronger effect = lower value
[65] = locus YLR370C, strain arc18, stronger effect = lower value
[66] = locus YLR384C, strain iki3, stronger effect = lower value
[67] = locus YML120C, strain ndi1, stronger effect = lower value
[68] = locus YMR058W, strain fet3, stronger effect = lower value
[69] = locus YMR125W, strain sto1, stronger effect = lower value
[70] = locus YMR129W, stronger effect = lower value
[71] = locus YMR205C, strain PFK2, stronger effect = lower value
[72] = locus YMR231W, strain pep5, stronger effect = lower value
[73] = locus YNL071W, strain lat1, stronger effect = lower value
[74] = locus YNL183C, strain NPR1, stronger effect = lower value
[75] = locus YNL209W, strain ssb2, stronger effect = lower value
[76] = locus YNL248C, strain rpa49, stronger effect = lower value
[77] = locus YNL322C, strain KRE1 (second series), stronger effect = lower value
[78] = locus YNR049C, strain mso1, stronger effect = lower value
[79] = locus YOR001W, strain rrp6, stronger effect = lower value
[80] = locus YOR070C, strain gyp1, stronger effect = lower value
[81] = locus YOR080W, strain dia2, stronger effect = lower value
[82] = locus YOR083W, strain WHI5, stronger effect = lower value
[83] = locus YOR106W, strain vam3, stronger effect = lower value
[84] = locus YOR231W, strain MKK1, stronger effect = lower value
[85] = locus YOR265W, strain rbl2, stronger effect = lower value
[86] = locus YOR270C, strain vph1, stronger effect = lower value
[87] = locus YOR290C, strain snf2, stronger effect = lower value
[88] = locus YPL051W, strain arl3, stronger effect = lower value
[89] = locus YPL078C, strain atp4, stronger effect = lower value
[90] = locus YPL106C, strain sse1, stronger effect = lower value
[91] = locus YPL240C, strain hsp82, stronger effect = lower value
[92] = locus YPL256C, strain CLN2, stronger effect = lower value

Measured: normalized growth

Nc1ncn[nH]1
inactive: [1] 0.986 | [2] 1.02 | [3] 1.02 | [4] 1.02 | [5] 1.04 | [6] 1.02 | [7] 1.02 | [8] 1.02 | [9] 1.02 | [10] 1.02 | [11] 1.02 | locus YCL061C, strain MRC1, stronger effect = lower value 1.02 | [12] 1.02 | [13] 1.02 | [14] 1.02 | [15] 1.02 | [16] 1.02 | [17] 1.03 | [18] 1 | [19] 1.05 | locus YDR195W, strain ref2 1.01 | [20] 1.01 | [21] 1.02 | [22] 1.02 | [23] 0.966 | [24] 1.02 | [25] 1.02 | [26] 1.01 | [27] 1.02 | [28] 1.03 | [29] 1.02 | [30] 1.04 | [31] 1.02 | [32] 1.02 | [33] 1.02 | [34] 1.02 | [35] 1.05 | [36] 1.01 | [37] 1.01 | [38] 1.02 | [39] 0.995 | [40] 1 | [41] 0.97 | [42] 1.02 | [43] 1.02 | [44] 0.967 | [45] 1.02 | [46] 1 | [47] 1.02 | [48] 1 | [49] 1.01 | locus YJL187C, strain SWE1, stronger effect = lower value 1.02 | [50] 0.923 | [51] 0.974 | [52] 1.01 | [53] 1.02 | [54] 1.03 | [55] 1.01 | [56] 1.02 | [57] 1.01 | [58] 0.985 | [59] 0.995 | [60] 1.03 | [61] 1 | [62] 1.03 | [63] 1.01 | [64] 1.06 | [65] 1.01 | [66] 1 | [67] 0.997 | [68] 1.02 | [69] 1.05 | [70] 1.01 | [71] 1.05 | [72] 1.02 | [73] 1.01 | [74] 0.933 | [75] 1.01 | [76] 0.985 | [77] 1 | [78] 1.02 | [79] 1 | [80] 1.03 | [81] 1.02 | [82] 0.979 | [83] 0.987 | [84] 0.988 | [85] 1.01 | [86] 1.02 | [87] 0.982 | [88] 0.988 | [89] 0.982 | [90] 1.05 | [91] 1.02 | [92] 0.96

O=C(O)[C@@H]1CCN1
inactive: locus YAL040C, strain CLN3, stronger effect = lower value 1.01 | locus YDR363W, strain ESC2, stronger effect = lower value 0.998 | locus YER002W, strain NOP16, stronger effect = lower value 0.998 | locus YGR078C, strain PAC10, stronger effect = lower value 1.01 | locus YGR229C, strain SMI1, stronger effect = lower value 0.984 | locus YMR263W, strain SAP30, stronger effect = lower value 0.998 | locus YMR307W, strain GAS1, stronger effect = lower value 0.992 | locus YNL153C, strain GIM3, stronger effect = lower value 0.996 | locus YNL175C, strain NOP13, stronger effect = lower value 1.01 | locus YNL197C, strain WHI3, stronger effect = lower value 1.02 | locus YNL224C, strain SQS1, stronger effect = lower value 0.963 | locus YOR083W, strain WHI5 (second series), stronger effect = lower value 1 | locus YPL055C, strain LGE1, stronger effect = lower value 0.996 | locus YPL241C, strain CIN2, stronger effect = lower value 1.01

CCOC(=O)n1ccn(C)c1=S
inactive: [1] 0.987 | [2] 0.996 | [3] 0.994 | [4] 1.01 | [5] 0.946 | [6] 1.01 | [7] 0.98 | [8] 0.984 | [9] 1 | [10] 0.997 | [11] 1.03 | [12] 0.984 | [13] 0.99 | [14] 0.99 | [15] 0.985 | [16] 0.982 | [17] 0.994 | [18] 0.96 | [19] 0.881 | locus YDR195W, strain ref2 0.976 | [20] 1 | [21] 0.961 | [22] 1.01 | [23] 0.939 | [24] 0.972 | [25] 0.974 | [26] 0.966 | [27] 0.982 | [28] 1.06 | [29] 0.994 | [30] 0.961 | [31] 0.955 | [32] 0.97 | [33] 0.975 | [34] 0.985 | [35] 0.995 | [36] 0.998 | [37] 1.02 | [38] 0.997 | [39] 1.02 | [40] 1.01 | [41] 1.01 | [42] 0.987 | [43] 0.99 | [44] 1.01 | [45] 0.963 | [46] 0.974 | [47] 0.977 | [48] 0.979 | [49] 0.986 | [50] 0.988 | [51] 1.04 | [52] 0.97 | [53] 0.99 | [54] 0.951 | [55] 0.986 | [56] 0.988 | [57] 0.999 | [58] 0.999 | [59] 0.967 | [60] 1 | [61] 0.929 | [62] 0.931 | [63] 1.01 | [64] 0.99 | [65] 0.998 | [66] 0.981 | [67] 0.974 | [68] 0.991 | [69] 0.971 | [70] 0.979 | [71] 0.983 | [72] 0.988 | [73] 0.98 | [74] 0.971 | [75] 0.985 | [76] 1.04 | [77] 1.01 | [78] 0.999 | [79] 0.949 | [80] 1.01 | [81] 0.998 | [82] 1.01 | [83] 1.02 | [84] 1.02 | [85] 0.988 | [86] 1.02 | [87] 1.05 | [88] 1.06 | [89] 1.05 | [90] 1.04 | [91] 0.994 | [92] 0.98
